TexasRed fluor: Total Fluorescence Counterscreen for Inhibitors of the Interaction of Thyroid Hormone Receptor and Steroid Receptor Coregulator 2; Potency, µM (titrated, usually from 106 µM), without a hit: top-dose fluorescence change, negative = quenching; TRb/SRC2 Texas Red total fluorescence interference; 280,000 compounds, 0.29% hits; AID 1479, 2009; active = well fitted curve in either direction with a large enough effect; inconclusive = small, poorly fitted or top-dose-only effect; note: potency is the fitted concentration of half-maximal effect
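Flags fluorescent or light-absorbing compounds by total fluorescence, S + 2P, at 555 nm excitation and 632 nm emission. Mixture: 20 nM Texas Red SRC2 peptide, 0.6 uM human TRb LBD, 1 uM T3, 5% DMSO; compound exposure 5 h at ambient temperature.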
TRb SRC2 PPI: qHTS for Inhibitors of the Interaction of Thyroid Hormone Receptor and Steroid Receptor Coregulator 2; Thyroid hormone receptor beta (Homo sapiens), P10828; TRbeta-SRC2 peptide binding, fluorescence polarization; receptor liganded with 1 µM T3; Potency, µM (highest dose often 106 µM), for inactives: at the top dose activity change, negative = inhibition, usual class: inhibitors; 280,000 compounds, 0.065% hits; AID 1469, 2008;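 note: potency is the fitted concentration of half-maximal effect; plate controls were bound peptide for no effect and peptide without receptor for full effect; nearly all actives have a fitted effect of over 50% in size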
Target sequence (P10828 whole entry, looked up): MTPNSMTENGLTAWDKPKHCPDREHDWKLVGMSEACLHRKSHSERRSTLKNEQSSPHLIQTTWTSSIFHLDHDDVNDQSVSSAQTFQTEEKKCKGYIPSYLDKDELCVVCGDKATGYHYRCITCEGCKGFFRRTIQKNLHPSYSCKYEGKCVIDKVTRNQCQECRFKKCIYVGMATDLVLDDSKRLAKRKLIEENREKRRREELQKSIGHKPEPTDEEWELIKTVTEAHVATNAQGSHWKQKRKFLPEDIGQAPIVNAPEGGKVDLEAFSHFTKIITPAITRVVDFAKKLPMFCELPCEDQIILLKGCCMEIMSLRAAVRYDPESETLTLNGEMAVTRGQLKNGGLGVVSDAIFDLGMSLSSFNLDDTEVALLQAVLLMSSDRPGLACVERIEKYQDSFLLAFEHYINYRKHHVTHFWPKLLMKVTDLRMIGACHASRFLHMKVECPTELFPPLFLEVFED
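Read-out is fluorescence polarization (555 nm excitation, 632 nm emission) of a Texas Red SRC2 coactivator peptide; loss of signal reflects blocked binding to human TRb ligand-binding domain in the presence of 1 uM T3.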
Tau ThT inhib: qHTS for Inhibitors of Tau Fibril Formation, Thioflavin T Binding. recombinant tau K18 P301L, heparin-induced fibrillization, ThT fluorescence. Potency, µM (highest dose often 57.4 µM), for inactives: at the top dose activity, negative = inhibition, usual class: inhibitors. 270,000 compounds, 2.1% hits. AID 1460, 2008; note: potency is the fitted concentration of half-maximal effect; nearly all actives have a fitted effect of over 55% in size
Target sequence (P10636 561-689 P618L limits assumed): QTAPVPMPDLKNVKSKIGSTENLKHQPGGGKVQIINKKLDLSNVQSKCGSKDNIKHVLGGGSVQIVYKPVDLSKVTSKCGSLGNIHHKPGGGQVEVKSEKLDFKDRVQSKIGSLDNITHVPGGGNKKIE
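ThT emission at 510 nm, taken 1 hr after adding 30 uM dye, quantifies aggregates formed when 20 uM heparin acts on human tau K18 P301L for 6 hr at 37 C.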
Tau fluor counter: Counterscreen qHTS for Inhibitors of Tau Fibril Formation, Fluorescence Polarization | 280,000 compounds, 0.93% hits | Potency, µM (doses to about 57.7 µM), for the others: at the top dose activity change, negative = decrease | tau K18 P301L (four-repeat tau fragment) Alexa594 fluorescence, heparin fibrillization; note: potency is the fitted concentration of half-maximal effect; nearly all actives have a fitted effect of over 55% in size
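Human K18 P301L tau (15 uM unlabeled plus 0.24 uM Alexa 594-labeled, final) in 100 mM sodium acetate pH 7 was mixed with compound and 20 uM heparin and incubated 6 hr at 37 C.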
Tau FP inhib: qHTS for Inhibitors of Tau Fibril Formation, Fluorescence Polarization; K18 P301L tau heparin fibrillization, Alexa594 FP, 6 h; Potency, µM (highest dose often 57.7 µM), for inactives: top-dose activity, negative = inhibition, usual class: inhibitors; 280,000 compounds, 0.39% hits; note: potency is the fitted concentration of half-maximal effect; nearly all actives have a fitted effect of over 55% in size
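Compound effects on tau fibrillization are measured by Alexa 594 fluorescence polarization (ex 555, em 632 nm). K18 P301L tau is used at 15 uM with 0.24 uM labeled tracer, and 20 uM heparin induces aggregation over 6 hr at 37 C.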
PNC inhibitor: High Content Assay for Compounds that inhibit the Assembly of the Perinucleolar Compartment | PC3M PTB-GFP, PNC prevalence imaging, 16 h; active compounds read low | activity change (PNC), negative = inhibition, % at 10 µM | 140,000 compounds, 3.1% hits | AID 2417, 2010;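 active = readout at or below -70, meaning at least 70% loss of cells showing the perinucleolar compartment, a nuclear body marking cancer cells; inconclusive = readout between -30 and a set limit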;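 note: plate controls were DMSO wells for no effect and camptothecin positive control wells for full effect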
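PC3M cells stably expressing PTB-GFP, 750–1000 cells/well, treated 16 h at 37 °C with compound (23 nl of library stock), in duplicate. After paraformaldehyde fixation and Hoechst stain, imaged at 20x; PNC prevalence scored by image analysis.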
* = called active by the depositor; [ ] = another dose, or the depositor's remark. The list is not random: actives were taken first. Their share in the collection is about 4.6%. Unless noted, calls come from the whole dose curve; as a rule, active = well fitted curve in the direction sought with a large enough effect; inconclusive = small, poorly fitted or top-dose-only effect, or another doubt; inactive = no such curve, though single readings can be large; an effect the other way counts as inactive or inconclusive. Unless noted, % is set by controls: 0 for no effect and ±100 for the full control effect.

Screening CC(=O)c1cccc(NC(=O)COC(=O)c2ccc(S(C)(=O)=O)c([N+](=O)[O-])c2)c1 returned TexasRed fluor -6%, TRb SRC2 PPI -1%, Tau ThT inhib inconclusive, Tau fluor counter inconclusive and Tau FP inhib 3%.
Screening O=C(CSc1nnc(SCc2ccc(Cl)cc2)s1)N/N=C/c1c[nH]c2ccccc12 returned TexasRed fluor 0%[53 µM], TRb SRC2 PPI 2%[53 µM], Tau ThT inhib 0%, Tau fluor counter inconclusive, Tau FP inhib inconclusive and PNC inhibitor -83*.
Screening CC(=O)N1c2ccc(S(=O)(=O)Nc3ccc(C)c(Cl)c3)cc2CC1C (stereo not drawn) returned TexasRed fluor 16µM*[quencher], TRb SRC2 PPI -15%, Tau ThT inhib -6%, Tau fluor counter -23% and Tau FP inhib -4%.
For CC1CCC(NC(=O)c2ccc3c(c2)N(Cc2ccccc2)C(=O)c2ccccc2S3=O)CC1 (stereo not drawn) the results were TexasRed fluor 1%, TRb SRC2 PPI -8%, Tau ThT inhib -9%, Tau fluor counter -11% and Tau FP inhib -5%.
`Cc1ccc(C(=O)NC(=S)NCc2cccnc2)c(C)c1` gave TexasRed fluor -2%, TRb SRC2 PPI -4%, Tau ThT inhib -10%, Tau fluor counter -11% and Tau FP inhib -10%.
Screening COc1ccccc1N1CCN(c2ccc(=O)n(CC(=O)Nc3ccc(F)c(F)c3)n2)CC1 returned TexasRed fluor -2%, TRb SRC2 PPI 5%, Tau ThT inhib -11%, Tau fluor counter -30% and Tau FP inhib 3%.
Fc1ccc(N2CCN(C3=Nc4cccc5cccc3c45)CC2)cc1 was read as TexasRed fluor 0%, TRb SRC2 PPI 1%, Tau ThT inhib 4.5µM*, Tau fluor counter -24% and Tau FP inhib -1%.
`CCCC(C)NC(=O)c1ccc(-c2ccccc2)cc1` (stereo not drawn) gave TexasRed fluor -6%, TRb SRC2 PPI 4%, Tau ThT inhib 10%, Tau fluor counter 8% and Tau FP inhib 6%.
CC[n+]1ccccc1/C=C/c1ccc(N(C)C)cc1 was read as TexasRed fluor 4%, TRb SRC2 PPI 6%, Tau ThT inhib 14µM*, Tau fluor counter 8% and Tau FP inhib 3%.
COc1ccc(N2C(=O)CC(N3CCN(c4ccccc4F)CC3)C2=O)cc1 (stereo not drawn) was read as TexasRed fluor 4%, TRb SRC2 PPI -2%, Tau ThT inhib -5%, Tau fluor counter 3%, Tau FP inhib 3% and PNC inhibitor -97*.
Screening O=c1cc(C23CC4CC(CC(C4)C2)C3)[nH][nH]1 returned TexasRed fluor 5%, TRb SRC2 PPI 25µM*, Tau ThT inhib inconclusive, Tau fluor counter -3%, Tau FP inhib -5% and PNC inhibitor -2.
`COc1ccc(C2NC3=C(CCC3)C3(C#N)C4(N=C(N)C23C#N)OCCO4)cc1` (stereo not drawn) gave TexasRed fluor -4%, TRb SRC2 PPI 8%, Tau ThT inhib inconclusive, Tau fluor counter -9%, Tau FP inhib -12% and PNC inhibitor inconclusive.
Screening Nc1ccc(N=Nc2ccccc2)c2ccccc12 returned TexasRed fluor 0%, TRb SRC2 PPI 7%, Tau ThT inhib 7.1µM*, Tau fluor counter 13µM*[quencher] and Tau FP inhib inconclusive.
Screening COc1ccc(CCN(C)CCCC(C#N)(c2cc(OC)c(OC)c(OC)c2)C(C)C)cc1OC (stereo not drawn) returned TexasRed fluor 1%, TRb SRC2 PPI 9%, Tau ThT inhib -7%, Tau fluor counter -12%, Tau FP inhib -6% and PNC inhibitor -115*.
`CCOc1ccc(Nc2ncnc3ccc([N+](=O)[O-])cc23)cc1` gave TexasRed fluor -6%, TRb SRC2 PPI -4%, Tau ThT inhib 10µM*, Tau fluor counter -16% and Tau FP inhib 16%.
Screening CCn1ncc(C(=O)Nc2cc(C)on2)c1C returned TexasRed fluor 1%, TRb SRC2 PPI 5%, Tau ThT inhib -8%, Tau fluor counter -4%, Tau FP inhib -1% and PNC inhibitor 49.
Screening COc1ccc(-c2cc(-c3c(O)c(OC)c4occc4c3OC)[nH]n2)cc1OC returned TexasRed fluor -10%, TRb SRC2 PPI -11%, Tau ThT inhib 11µM*, Tau fluor counter 14µM*[quencher], Tau FP inhib 11% and PNC inhibitor 49.
COC(=O)c1cccc(NS(=O)(=O)c2ccc(OC)c(OC)c2)c1C was read as TexasRed fluor -2%, TRb SRC2 PPI 1%, Tau ThT inhib -7%, Tau fluor counter -7%, Tau FP inhib -4% and PNC inhibitor -84*.
Screening CCOc1ccc(NC(=S)NNC(=S)Nc2cccc(C(F)(F)F)c2)cc1 returned TexasRed fluor -4%, TRb SRC2 PPI 2%, Tau ThT inhib 32µM*, Tau fluor counter 28µM*[quencher] and Tau FP inhib inconclusive.
CSCCC(C(=O)O)N1C(=O)c2ccc(C(=O)O)cc2C1=O (stereo not drawn) was read as TexasRed fluor 1%, TRb SRC2 PPI -14%, Tau ThT inhib -2%, Tau fluor counter 1%, Tau FP inhib 0% and PNC inhibitor 20.
For CC1CCCc2sc3nc(SCC(=O)c4ccc(Br)cc4)nc(N)c3c21 (stereo not drawn) the results were TexasRed fluor 0%, TRb SRC2 PPI -3%, Tau ThT inhib -5%, Tau fluor counter -22% and Tau FP inhib inconclusive.
For O=C(NCCc1ccc(F)cc1)Nc1ccc2c(c1)OCO2 the results were TexasRed fluor 1%, TRb SRC2 PPI 3%, Tau ThT inhib inconclusive, Tau fluor counter -20% and Tau FP inhib 8%.
`CCn1c(-c2csc(-c3ccccc3)n2)n[nH]c1=S` gave TexasRed fluor 0%, TRb SRC2 PPI -5%, Tau ThT inhib inconclusive, Tau fluor counter 4%, Tau FP inhib 6% and PNC inhibitor -12.
`O=c1[nH]ncc2c3ccccc3n(Cc3ccccc3)c12` gave TexasRed fluor -2%, TRb SRC2 PPI 5%, Tau ThT inhib 0%, Tau fluor counter -5%, Tau FP inhib -6% and PNC inhibitor 67.
